# In PubChem BioAssay (NCATS):
# A number with no mark means an inactive call. Inconclusive results are not listed. The list shows a part of the results. A call without a number means that no potency is given here. Calls of active or inactive are those of the source. Calls follow the shape of the dose curve; as a rule, active = well fitted curve in the direction sought with a large enough effect; inconclusive = small, poorly fitted or top-dose-only effect, or another doubt; inactive = no such curve, though single readings can be large; an effect the other way counts as inactive or inconclusive.
# Tests used:
# [1] = qHTS Assay for Inhibitors of Fructose-1,6-bisphosphate Aldolase from Giardia Lamblia: Giardia lamblia growth inhibition (AID 2785); also: nearly all actives have a fitted effect of over 70% in size
# In short: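 G. lamblia WB trophozoites (100 cells/well) in modified TYI-S-33 medium, pH 7.0, were exposed to pin-transferred compounds or DMSO for 48 h at 37C in sealed bags. Viability was read as ATPlite luminescence after 20 min at room temperature.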
# [2] = Confirmation and Secondary Assay for Modulators of Hemoglobin Beta Chain Splicing at IVS2 654 locus (AID 910);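 also: per-well total GFP intensity by laser scanning cytometry after 2-day treatment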
# In short: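 HeLa cells stably carrying EGFP interrupted by mutant beta-globin IVS2-654 intron (CMV-driven) were treated with compound for 2 days at 37C; corrected splicing was scored as total peak GFP intensity per well (488 nm excitation, 500-520 nm emission).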
# 7G8 = test: qHTS profiling for inhibitors of Plasmodium falciparum proliferation (AID 504749); also: nearly all actives have a fitted effect of over 60% in size; also: potency is read from the fitted curve at half-maximal effect; conditions: P. falciparum in erythrocytes, SYBR Green DNA, 72 h; series mostly up to 28.7 µM
# In short: (§1)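 Fluorescence of SYBR Green-bound parasite DNA, read at 485/535 nm, served as the growth measure. Infected erythrocytes were cultured with compound 72 h; artemisinin (0.29 uM) and DMSO wells defined the normalization range.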
# AA1029 = test: as above; conditions: P. falciparum in erythrocytes, SYBR Green DNA, 72 h; series mostly up to 28.7 µM
# In short: as §1
# CP191 = test: as above; conditions: P. falciparum in erythrocytes, SYBR Green DNA, 72 h; series mostly up to 28.7 µM
# In short: as §1
# CP211 = test: as above; conditions: P. falciparum in erythrocytes, SYBR Green DNA, 72 h; series mostly up to 28.7 µM
# In short: as §1
# CP215 = test: as above; conditions: P. falciparum in erythrocytes, SYBR Green DNA, 72 h; series mostly up to 28.7 µM
# In short: as §1
# CP217 = test: as above; conditions: P. falciparum in erythrocytes, SYBR Green DNA, 72 h; series mostly up to 28.7 µM
# In short: as §1
# CP252 = test: as above; conditions: P. falciparum in erythrocytes, SYBR Green DNA, 72 h; series mostly up to 28.7 µM
# In short: as §1
# CP291 = test: as above; conditions: P. falciparum in erythrocytes, SYBR Green DNA, 72 h; series mostly up to 28.7 µM
# In short: as §1
# CP297 = test: as above; conditions: P. falciparum in erythrocytes, SYBR Green DNA, 72 h; series mostly up to 28.7 µM
# In short: as §1
# CP315 = test: as above; conditions: P. falciparum in erythrocytes, SYBR Green DNA, 72 h; series mostly up to 28.7 µM
# In short: as §1
# DIV14 = test: as above; conditions: P. falciparum in erythrocytes, SYBR Green DNA, 72 h; series mostly up to 28.7 µM
# In short: as §1
# DIV17 = test: as above; conditions: P. falciparum in erythrocytes, SYBR Green DNA, 72 h; series mostly up to 28.7 µM
# In short: as §1
# FAB9 = test: as above; conditions: P. falciparum in erythrocytes, SYBR Green DNA, 72 h; series mostly up to 28.7 µM
# In short: as §1
# HB3 = test: as above; conditions: P. falciparum in erythrocytes, SYBR Green DNA, 72 h; series mostly up to 28.7 µM
# In short: as §1
# ICS = test: as above; conditions: P. falciparum in erythrocytes, SYBR Green DNA, 72 h; series mostly up to 28.7 µM
# In short: as §1
# JCK = test: as above; conditions: P. falciparum in erythrocytes, SYBR Green DNA, 72 h; series mostly up to 28.7 µM
# In short: as §1
# N140 = test: as above; conditions: P. falciparum in erythrocytes, SYBR Green DNA, 72 h; series mostly up to 28.7 µM
# In short: as §1
# TAB113 = test: as above; conditions: P. falciparum in erythrocytes, SYBR Green DNA, 72 h; series mostly up to 28.7 µM
# In short: as §1
smiles,measurement,setting,value
O=C(NC(=S)Nc1ncccn1)c1ccccc1Br,Potency,[1],inactive
C=CCc1cc(C)ccc1OCCCn1ccnc1,"activity change, negative = inhibition",[1],5.83% [at 10.4 µM]
O=C(CSc1cccc[n+]1[O-])c1ccc(-c2ccccc2)cc1,Potency,[1],inactive
CN(C)CCOc1ccc(Cl)cc1C(C)(C)C,"activity change, negative = inhibition",[1],-6.56% [at 10.4 µM]
COc1cc(CN2CCN(Cc3ccc(C)cc3)CC2)c([N+](=O)[O-])cc1OC,Potency,[1],inactive
CN(C)Cc1ccccc1-c1ccc2ncnc(NC3CCNCC3)c2c1,outcome,[2],inactive
CC(C)(C)NC[C@@H](O)c1ccc(O)c(CO)n1,Potency,7G8,inactive
same,Potency,AA1029,inactive
same,Potency,CP191,inactive
same,Potency,CP211,inactive
same,Potency,CP215,inactive
same,Potency,CP217,inactive
same,Potency,CP252,inactive
same,Potency,CP291,inactive
same,Potency,CP297,inactive
same,Potency,CP315,inactive
same,Potency,DIV14,inactive
same,Potency,DIV17,inactive
same,Potency,FAB9,inactive
same,Potency,HB3,inactive
same,Potency,ICS,inactive
same,Potency,JCK,inactive
same,Potency,N140,inactive
same,Potency,TAB113,inactive
COc1ccccc1-c1nc(NCc2ccccc2)c2ccccc2n1,outcome,[2],inactive
C[C@]12CC[C@H]3c4ccc(O)cc4CC[C@@H]3[C@H]1CC[C@@H]2OC(=O)CCC1CCCC1,Potency,7G8,4.47 µM (active)
same,Potency,AA1029,inactive
same,Potency,CP211,inactive
same,Potency,CP215,inactive
same,Potency,CP217,inactive
same,Potency,CP252,inactive
same,Potency,CP291,inactive
same,Potency,CP297,inactive
same,Potency,CP315,inactive
same,Potency,DIV14,9.53 µM (active)
same,Potency,DIV17,10.7 µM (active)
same,Potency,FAB9,inactive
same,Potency,ICS,3.16 µM (active)
same,Potency,JCK,inactive
same,Potency,N140,12.6 µM (active)
O=C(O)[C@@H](S)[C@H](S)C(=O)O,Potency,7G8,5.01 µM (active)
same,Potency,AA1029,10 µM (active)
same,Potency,CP191,8.91 µM (active)
same,Potency,CP211,6.75 µM (active)
same,Potency,CP215,9.53 µM (active)
same,Potency,CP217,6.31 µM (active)
same,Potency,CP252,10 µM (active)
same,Potency,CP291,12 µM (active)
same,Potency,CP297,15.1 µM (active)
same,Potency,CP315,15.1 µM (active)
same,Potency,DIV14,8.49 µM (active)
same,Potency,DIV17,13.5 µM (active)
same,Potency,FAB9,11.2 µM (active)
same,Potency,HB3,10 µM (active)
same,Potency,ICS,8.91 µM (active)
same,Potency,JCK,11.2 µM (active)
same,Potency,N140,7.94 µM (active)
same,Potency,TAB113,11.2 µM (active)
CNc1ncncc1-c1ccc(C(=O)N(C)C)cc1,outcome,[2],inactive
NS(=O)(=O)c1cc2c(cc1Cl)N[C@H](Cc1ccccc1)NS2(=O)=O,Potency,7G8,inactive
same,Potency,AA1029,inactive
same,Potency,CP191,inactive
same,Potency,CP211,inactive
same,Potency,CP215,inactive
same,Potency,CP217,inactive
same,Potency,CP252,inactive
same,Potency,CP291,inactive
same,Potency,CP297,inactive
same,Potency,CP315,inactive
same,Potency,DIV14,inactive
same,Potency,DIV17,inactive
same,Potency,FAB9,inactive
same,Potency,HB3,inactive
same,Potency,ICS,inactive
same,Potency,JCK,inactive
same,Potency,N140,inactive
same,Potency,TAB113,inactive
CN(C)c1ccc(-c2cc(NCc3ccccc3)ncn2)cc1,outcome,[2],inactive
CN(C)c1ccc(-c2nc(N3CCNCC3)c3ccccc3n2)cc1,outcome,[2],inactive
CN(C)[C@H]1C(=O)C(C(=O)NCN2CCCC2)=C(O)[C@]2(O)C(=O)C3=C(O)c4c(O)cccc4[C@](C)(O)[C@H]3C[C@H]12,Potency,7G8,inactive
same,Potency,AA1029,inactive
same,Potency,CP191,inactive
same,Potency,CP211,inactive
same,Potency,CP215,inactive
same,Potency,CP217,inactive
same,Potency,CP252,inactive
same,Potency,CP291,inactive
same,Potency,CP297,inactive
same,Potency,CP315,inactive
same,Potency,DIV14,inactive
same,Potency,DIV17,inactive
same,Potency,FAB9,inactive
same,Potency,HB3,inactive
same,Potency,ICS,inactive
same,Potency,JCK,inactive
same,Potency,N140,inactive
same,Potency,TAB113,inactive
Cc1cn([C@H]2C[C@H](N=[N+]=[N-])[C@H](CO)O2)c(=O)[nH]c1=O,Potency,7G8,inactive
same,Potency,AA1029,inactive
same,Potency,CP191,inactive
same,Potency,CP211,inactive
same,Potency,CP215,inactive
same,Potency,CP217,inactive
same,Potency,CP252,inactive
same,Potency,CP291,inactive
same,Potency,CP297,inactive
same,Potency,CP315,inactive
same,Potency,DIV14,inactive
same,Potency,DIV17,inactive
same,Potency,FAB9,inactive
same,Potency,HB3,inactive
same,Potency,ICS,inactive
same,Potency,JCK,inactive
same,Potency,N140,inactive
same,Potency,TAB113,inactive
